PubChem BioAssay AID652057 (Broad Institute, 2013)
Screen size: about 1,400 compounds; about 1,000 (71%) were called active. The rule behind the calls is not given here. The set was probably picked from earlier hits. The list is a sample of the results. Measured potencies and affinities stand elsewhere.

Experiment: blockers of HIV-1 envelope-mediated cell-cell fusion – cherry-pick, dose response (AID 652057)
Settings: HeLa-JRFL Env/CEM21 cell fusion, luciferase; series mostly up to 35 µM; activity change, negative = inhibition: at the top concentration

Activity change, negative = inhibition, inactive:
COc1ccc(/C=C/c2nc(S(=O)(=O)c3ccccc3)c(NCCCN(C)C)o2)cc1OC -16.3% [at 16 µM]
CC(C)(C)c1ccc(-n2ncc3c2CCCC3NC(=O)CN2CCCC2=O)cc1 (stereo unspecified) -6.82%
C[C@H]1CN([C@@H](C)CO)C(=O)c2cc(NS(=O)(=O)c3ccc(F)cc3)ccc2O[C@H]1CN(C)S(=O)(=O)c1ccc(F)cc1 12.1%
Cc1noc(C)c1S(=O)(=O)N(C)C[C@H]1Oc2ccc(NC(=O)Nc3ccccc3)cc2CC(=O)N([C@H](C)CO)C[C@H]1C 2.68%
Cc1ccc(OCCN2CCN(c3ncnc4sc(C)c(C)c34)CC2)cc1 -25.9%
Nc1ccc(S(=O)(=O)c2ccc(N3CCOCC3)c(N)c2)cc1 -0.63%
Cc1onc(-c2ccccc2)c1C(=O)OCCOc1cccc(Cl)c1 -2.52%
COC(=O)C1CCN(C(=O)COC(=O)c2cc(S(=O)(=O)N3CCOCC3)ccc2C)CC1 -2.73%
O=C(C[C@@H]1CC[C@@H](NC(=O)c2ccncc2)[C@H](CO)O1)NCCc1ccncc1 6.53%
CN(C)CC(=O)Nc1ccc2c(c1)[C@H]1C[C@H](CC(=O)NCc3cccc(F)c3)O[C@@H](CO)[C@H]1O2 7.88%
O=C(O)C[C@@H]1CC[C@@H](NC(=O)c2ccncc2)[C@H](CO)O1 10.2%
Cc1ccccc1S(=O)(=O)NC(=O)C1(C)CCN1C(=O)CCc1ccc(Cl)cc1Cl (stereo unspecified) 4.53%
O=C(c1cccc(S(=O)(=O)N2CCN(c3ccccc3)CC2)c1)N1CCCC(C(F)(F)F)C1 (stereo unspecified) -16.8%
Cn1cc(S(=O)(=O)N2CCOCC2)cc1C(=O)Nc1cccc(Cl)c1 -2.31%
O=C(Nc1cccc(F)c1)N[C@@H]1CC[C@H](CCNS(=O)(=O)c2cccc(Cl)c2)O[C@H]1CO -2.87%
COc1cccc(S(=O)(=O)N2CC3(CN(C(=O)Nc4cccc(F)c4)[C@H](CO)c4[nH]c5cc(OC)ccc5c43)C2)c1 31.9% [at 16 µM]
O=C(Nc1cccc(F)c1)N[C@H]1CC[C@@H](CCNS(=O)(=O)c2cccc(Cl)c2)O[C@H]1CO 10.6%
CC(C)OCCCn1c(=S)[nH]c2ccc(N3CCOCC3)cc2c1=O -19.3%
Cn1cccc1C(=O)OCC(=O)NCCc1ccc(S(N)(=O)=O)cc1 -3.08%
CN(C)CC(=O)Nc1ccc2c(c1)[C@H]1C[C@@H](CC(=O)NCCc3ccccc3)O[C@H](CO)[C@H]1O2 -6.39% [at 30 µM]
CC1Cc2cc(-c3csc(NC(=O)Cc4cccs4)n3)ccc2N1S(C)(=O)=O (stereo unspecified) 3.57%
O=C(Nc1nc(-c2ccc3c(c2)OCO3)cs1)c1ccncc1 19.8%
CS(=O)(=O)N1CCN(c2ccccc2NC(=O)C(c2ccccc2)c2ccccc2)CC1 -35.7%
CCCNC(=O)C[C@H]1C[C@H]2c3cc(NC(=O)CN(C)C)ccc3O[C@H]2[C@H](CO)O1 -3.46%
c1csc(-c2csc3ncnc(NCCCN4CCOCC4)c23)c1 -29.8%
Clc1ccc(OCCN2CCN(c3ncnc4sccc34)CC2)cc1 -19%
Cc1cccc(C)c1NC(=O)N1CCN(c2nc3ccccc3s2)CC1 -9.77%
C[C@@H]1CN([C@H](C)CO)C(=O)c2cc(NC(=O)Nc3ccccc3)ccc2O[C@@H]1CN(C)S(=O)(=O)c1ccccc1 47.9%
Cc1nnc(SC(=O)N2c3ccccc3Sc3ccccc32)s1 119%
Cc1ccc(S(=O)(=O)N(C)C[C@@H]2Oc3cc(C#CC4CCCC4)ccc3S(=O)(=O)N([C@H](C)CO)C[C@H]2C)cc1 -29.5%
O=C(C[C@H]1C[C@H]2c3cc(NC(=O)Cc4ccncc4)ccc3O[C@H]2[C@@H](CO)O1)NCc1ccncc1 -10.2%
O=C(C[C@@H]1C[C@H]2c3cc(NC(=O)NC4CCCCC4)ccc3O[C@H]2[C@@H](CO)O1)NCc1ccncc1 11.5%
O=C(NNC(=O)C(c1ccccc1)c1ccccc1)c1ccccn1 -5.19%
O=C(COC(=O)c1ncc(Cl)c(Cl)c1Cl)NCc1cccs1 -16.5%
CN(Cc1cccs1)c1ncnc2sccc12 -2.6%
COc1ccc(-c2cn3c(C)c(C(=O)Nc4cccc(NC(C)=O)c4)sc3n2)cc1 13% [at 16 µM]
O=C1COc2ccc(-c3csc(=Nc4ccc(OC(F)F)cc4)n3CC3CCCO3)cc2N1 (stereo unspecified) -33%
CCc1ccc(-c2nc(CN3CCC(C(=O)NCCc4ccc(OC)c(OC)c4)CC3)c(C)o2)cc1 15.1%
CC(NNC(=S)N1CCCCCC1)c1ccc2ccccc2n1 (stereo unspecified) -25.8%
CCN1C(=O)[C@H]2[C@@H](c3ccc(C(F)(F)F)cc3)N[C@]3(CCCN(Cc4ccccc4)C3=O)[C@H]2C1=O -5.82%
O=C(Cn1ncc2c(=O)oc3ccccc3c21)N1CCC(N2CCCCC2)CC1 -4.21%
COc1ccc(CCNC(=O)C2CCCN(Cc3nc(-c4cccc(Cl)c4)oc3C)C2)cc1OC (stereo unspecified) -27.2%
C[C@@H]1CN([C@H](C)CO)C(=O)c2cccc(NC(=O)c3ccncc3)c2O[C@@H]1CN(C)Cc1ccc(C(=O)O)cc1 5.08%
C[C@@H]1CN([C@H](C)CO)C(=O)c2cccc(NC(=O)c3cnccn3)c2O[C@H]1CN(C)Cc1ccccc1 -21.7%
CCCNC(=O)C[C@@H]1C[C@H]2c3cc(NC(=O)Cc4ccncc4)ccc3O[C@H]2[C@H](CO)O1 45%
COC(=O)c1ccc(C(=O)NC2CCCc3c2cnn3-c2ccc(C)c(C)c2)cc1 (stereo unspecified) 66.7%
COc1ccccc1N1CCN(Cc2ccc(O)c3ncccc23)CC1 30%
CC1CCCN(C(=O)c2ccc(S(=O)(=O)N3CCC(c4nc5ccccc5s4)CC3)cc2)C1 (stereo unspecified) -13.8%
O=C(Nc1ccc(S(=O)(=O)N2CCN(Cc3ccccc3)CC2)cc1)c1cnccn1 -11.9%
COc1cccc(S(=O)(=O)N[C@@H]2CC[C@H](CCN)O[C@H]2CO)c1 0.746%
COc1cccc(S(=O)(=O)N[C@H]2CC[C@@H](CCN)O[C@@H]2CO)c1 30.6% [at 16 µM]
O=C(Cc1ccccc1)N[C@@H]1C=C[C@H](CC(=O)N2CCCCC2)O[C@@H]1CO 6.07%
COc1ccc(S(=O)(=O)N[C@@H]2C=C[C@H](CC(=O)N3CCC(Cc4ccccc4)CC3)O[C@@H]2CO)cc1 -5.81%
CCCCCn1c(=O)[nH]c2cc(C(=O)N3CCN(Cc4ccc5c(c4)OCO5)CC3)ccc2c1=O -30.3% [at 16 µM]
CCc1cnc(N2[C@H](C#N)[C@H](c3ccc(C#Cc4ccccc4F)cc3)[C@H]2CO)s1 -25%
Cc1ccc(C(=O)NCc2ccccn2)cc1S(=O)(=O)N1CCCCC1 12.6%
CCCn1c(=S)[nH]c2cc(C(=O)N3CCCC(C(=O)OCC)C3)ccc2c1=O (stereo unspecified) -17.7%
CN(C(=O)c1cccc(NC(=O)Cc2cccc(NC(=O)C3CCCN(C(=O)C4CCC4)C3)c2)c1)C1CCC1 (stereo unspecified) 44.8% [at 16 µM]
COc1ccc(S(=O)(=O)NC[C@@H]2CC[C@H]3[C@H](CN3Cc3cc(F)ccc3F)O2)cc1 -7%
COCC(C)n1c(-c2ccc3c(c2)NC(=O)CO3)csc1=Nc1ccc(OC(F)F)cc1 (stereo unspecified) -24.6%
C[C@@H]1CN([C@H](C)CO)C(=O)c2cccc(NS(=O)(=O)c3cn(C)cn3)c2O[C@H]1CN(C)C(=O)Nc1ccc(F)cc1 8.94%
O=C(N/N=C/c1ccc(-n2ccnc2)cc1)c1cccs1 64.2%
Cc1ccc(NC(=O)c2ccc(CN3CCc4ccccc4C3)cc2)cc1 33%
O=C(Nc1ccc(S(=O)(=O)N2CCCC2)cc1)c1ccc(CN2CCOCC2)cc1 -13.4%
C=C(C)CN(CC)c1nc(N)c2c(N)nc3c(c2c1C#N)CC(=O)N3C12CC3CC(CC(C3)C1)C2 -26.7%
CCc1nc(N2CCCCC2C)c2oc3ccccc3c2n1 (stereo unspecified) -10.6%
CCOc1ccc2c(c1)-c1c(ssc1=S)C(C)(C)N2C(=O)c1ccco1 23.5%
O=C(COC(=O)c1cccc(S(=O)(=O)N2CCOCC2)c1)NCc1ccccc1 0.395%
CC(C)OCCCNc1ncnc2c1[nH]c1ccccc12 -15%
Cc1ccccc1OCCCCn1cnc2ccccc21 46.1% [at 15 µM]
COCC(=O)Nc1ccc2c(c1)C(=O)N(C)C[C@@H](OC)[C@H](C)CN(C(C)=O)[C@H](C)CO2 -9.74%
CCN(CC)CCN(C(=O)c1cc(Cl)sc1Cl)c1nc2cc3c(cc2s1)OCO3 35.1%
CCS(=O)(=O)N[C@H]1CC[C@@H](CC(=O)NCc2ccc(Cl)cc2)O[C@@H]1CO 22.3%
O=C(C[C@@H]1C=C[C@@H](NC(=O)Nc2ccc3c(c2)OCO3)[C@H](CO)O1)NCc1ccc(F)cc1 -6.97%
O=C(Nc1cccc(F)c1)N[C@@H]1CC[C@H](CCNS(=O)(=O)c2cccc(Cl)c2)O[C@@H]1CO 42.4%
COc1ccccc1CNC(=O)C[C@H]1C[C@@H]2c3cc(NC(=O)c4cccnc4)ccc3O[C@@H]2[C@@H](CO)O1 -4.17%
O=C(C[C@H]1C[C@@H]2c3cc(NC(=O)C4CCOCC4)ccc3O[C@@H]2[C@@H](CO)O1)NCc1ccccc1F 14%
COc1cccc(CNC(=O)C[C@@H]2C=C[C@H](NC(=O)C3CCC3)[C@H](CO)O2)c1 45.5%
C[C@@H]1CN([C@H](C)CO)C(=O)c2cccc(NS(=O)(=O)c3ccc(Cl)cc3)c2O[C@H]1CN(C)CC1CCCCC1 56.1% [at 30 µM]
COC(=O)c1ccc(NC(=O)c2ccc(CN3CCOCC3)cc2)cc1 12.6%
OC1(c2ccc(OC(F)F)cc2)CSC(=Nc2cccnc2)N1C1CC1 (stereo unspecified) -12.4%
Cc1cc(Cl)c(S(=O)(=O)N2CCCC2)cc1OCC(=O)NC1CCCCC1 -17.4%
CN(C)S(=O)(=O)c1ccc(C(=O)Nc2nc(-c3cccs3)cs2)cc1 7.84%
COCCCn1c(-c2ccc(S(=O)(=O)N3CCOCC3)cc2)csc1=Nc1ccccc1 3.27%
CCCC(=O)Nc1ccc2c(c1)C(=O)N(C)C[C@@H](OC)[C@@H](C)CN(Cc1nccs1)[C@@H](C)CO2 -10.4%
COCC(=O)Nc1ccc2c(c1)C(=O)N(C)C[C@@H](OC)[C@@H](C)CN(C)[C@H](C)CO2 24.4%
